High-throughput results as filed in PubChem.
MCF10A rereplic: A quantitative high throughput screen for small molecules that induce DNA re-replication in MCF 10a normal breast cells; MCF 10A DNA re-replication, Hoechst nuclear intensity, 48 h; AID 624296, 2012; Potency, µM (highest dose often 46.1 µM), for the others: at the top dose activity, positive = re-replication, hits mostly activators; hit rate 2.9% among 350,000; further: % of control where 0% means no effect; nearly all actives have a fitted effect of over 50% in size
KB-3-1 cytotox: qHTS assay for MDR1-selective chemotherapeutics: Primary screen using the parental adenocarcinoma cell KB-3-1; KB-3-1 viability, CellTiter-Glo ATP luminescence, 72 h; Potency, µM (doses to about 46.1 µM), usual class: cytotoxic; hit rate 1.4% among 400,000; AID 1347075, 2019; further: on the % scale 0 is the no-effect control and ±100 the full control effect; nearly all actives have a fitted effect of over 60% in size
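KB-3-1 cells, DMEM (no phenol red) + 10% FBS; compound by pin transfer, 72 h, 37 °C. Readout: CellTiter-Glo luminescence after 10 min. Data normalized, curve-fitted.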
SW480 rerep: A quantitative high throughput screen for small molecules that induce DNA re-replication in SW480 colon adenocarcinoma cells; Potency, µM (top dose mostly 46.1 µM), without a hit: at the top dose re-replication activation, hits mostly activators; hit rate 1.8% among 340,000; AID 624297, 2012; SW480 DNA re-replication, Hoechst DNA content imaging, 48 h; further: % of control where 0% means no effect; nearly all actives have a fitted effect of over 55% in size
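Image-based DNA-content assay: after two days of treatment, nuclei were labelled with the DNA dye Hoechst and imaged, and hits were compounds raising the count of nuclei showing high fluorescence intensity.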
KB-V1 cytotox: qHTS assay for MDR1-selective chemotherapeutics: Primary screen using the drug-selected MDR subline cells KB-V1; hit rate 3.4% among 400,000; AID 1347076, 2019; KB-V1 MDR cells viability, CellTiter-Glo, 72 h; Potency, µM (top dose mostly 46.1 µM), actives largely listed as cytotoxic; further: on the % scale 0 is the no-effect control and ±100 the full control effect; nearly all actives have a fitted effect of over 60% in size
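Drug-selected KB-V1 cells, grown in DMEM lacking phenol red with 10% FBS, receive compound titrations; after three days at 37 degrees C, surviving cell ATP is quantified by CellTiter-Glo luminescence and responses normalized and curve-fitted.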
RGS4 inh: Inhibitors of Regulator of G Protein Signaling (RGS) 4: qHTS; Regulator of G-protein signaling 4 (Homo sapiens), P49798; Transcreener GDP fluorescence polarization, RGS4-accelerated GTP hydrolysis; Potency, µM (highest dose often 114 µM), inactives show at the highest dose activity change, negative = inhibition, most hits filed as inhibitors; hit rate 0.039% among 390,000; further: on the % scale 0 is the no-effect control and ±100 the full control effect; nearly all actives have a fitted effect of over 75% in size
Target sequence (P49798 whole entry, looked up): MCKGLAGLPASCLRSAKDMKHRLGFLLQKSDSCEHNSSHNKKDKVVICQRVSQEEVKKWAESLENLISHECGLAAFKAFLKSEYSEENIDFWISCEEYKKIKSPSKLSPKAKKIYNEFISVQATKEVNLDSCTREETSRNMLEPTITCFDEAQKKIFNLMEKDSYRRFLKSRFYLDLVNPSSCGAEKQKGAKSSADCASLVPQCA
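MLSMR compounds (23 nl, pin-transferred) preincubated 10 min at room temperature with a 500nM (2x) first reagent, then RGS4 at 900nM (2x) plus Transcreener GDP mix added; fluorescence polarization (620/688 nm) read before and after 90 min at 30 °C.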
PTAP TSG101 blk: qHTS Assay for Iinhibitors of HIV-1 Budding by Blocking the Interaction of PTAP/TSG101 | 340,000 tested, under 10 active | AID 493005, 2010 | Tumor susceptibility gene 101 protein (Homo sapiens), Q99816 | Potency, µM (titrated, usually from 115 µM), for inactives: at the highest dose activity change, negative = inhibition, usual class: inhibitors | Fluorescence polarization, FITC-PTAP peptide / Tsg101 binding; active means well fitted inhibition curve with a large enough effect in the main read-out, with a control signal flat, not every such curve was filed as active; inconclusive means small, poorly fitted or top-dose-only effect, or effect the other way, or a change in a side signal; inactive means no such curve, though single readings can be large or run the other way; further: % of control where 0% means no effect
Target sequence (Q99816 whole entry, looked up): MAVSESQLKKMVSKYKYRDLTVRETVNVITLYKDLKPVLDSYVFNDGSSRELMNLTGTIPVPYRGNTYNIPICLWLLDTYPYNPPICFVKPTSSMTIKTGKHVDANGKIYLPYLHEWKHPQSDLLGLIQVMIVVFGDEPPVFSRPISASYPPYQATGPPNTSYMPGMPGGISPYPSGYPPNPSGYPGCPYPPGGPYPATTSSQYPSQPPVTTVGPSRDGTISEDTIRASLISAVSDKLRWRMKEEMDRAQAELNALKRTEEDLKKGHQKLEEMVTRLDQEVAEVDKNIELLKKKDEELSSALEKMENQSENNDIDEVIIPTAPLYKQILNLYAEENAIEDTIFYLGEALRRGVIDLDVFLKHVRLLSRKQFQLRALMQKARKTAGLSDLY
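FP read-out: FITC-PTAP peptide, 50 nM final, binding Tsg101 binding domain, 10 uM final; 20 min, r.t.; 10 mM HEPES pH 7.5, 0.15 M NaCl, 0.01% Tween 20, 3 mM EDTA, 0.1 mM TCEP.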
Active calls of the source: *; i = inactive; ? = inconclusive; / = no result shown; [ ] = another dose, or the depositor's remark. Only some compounds are listed: those with a hit (about 6.6% of all), similar ones and a draw of the others. Unless noted, the call rests on the fitted dose curve; in most records, active means well fitted curve in the direction sought with a large enough effect; inconclusive means small, poorly fitted or top-dose-only effect, or another doubt; inactive means no such curve, though single readings can be large; an effect the other way counts as inactive or inconclusive. Potency means the concentration at half of the fitted maximal effect.

SMILES	MCF10A rereplic	KB-3-1 cytotox	SW480 rerep	KB-V1 cytotox	RGS4 inh	PTAP TSG101 blk
CCN1C(=O)[C@H]2[C@@H](c3ccc(-c4cccc(Cl)c4)c(OC)c3)N[C@@](CC(C)C)(C(=O)OC)[C@H]2C1=O	5.8µM*	?	?	i	-1.7%	-0.7%
CCOC(=O)c1cnc2c(C)c(Cl)ccc2c1Nc1ccc(N2CCOCC2)cc1	/	i	/	i	-17.7%	/
COC(=O)c1cnn2c(C(F)(F)F)cc(-c3ccc(F)cc3)nc12	?	i	-6.1%	?	-16.4%	-6.0%
Cc1oc(=O)c(NC(=O)c2cccc(Cl)c2)cc1C(=O)c1ccccc1	?	i	20.6µM*	?	?	0.1%
CCOc1ccc(N(C)C(=O)c2oc(=O)c3ccccc3c2-c2ccccc2)cc1	/	/	/	/	9.1%	/
CN(C)c1ccc(NC(=O)c2ccc(Cn3cc([N+](=O)[O-])cn3)cc2)cc1	?	18.4µM*	?	i	-46.2%	1.9%
c1cncc(N=c2scc(-c3cccc4ccccc34)n2CCCn2ccnc2)c1	25.7%	i	2.0%	11.6µM*	-8.7%	1.3%
CCCCN(CCCC)CCNC(=O)c1cc(=O)[nH]c2ccc(S(=O)(=O)N3CCCCCC3)cc12	/	/	/	/	-5.9%	/
CCc1cccc(-n2nnc(-c3nc(-c4ccc5c(c4)OCO5)no3)c2C)c1	/	/	/	/	-8.0%	/
O=C(Cn1ncc(Cl)c(Cl)c1=O)N1CCN(S(=O)(=O)c2ccc3ccccc3c2)CC1	?	16.4µM*	?	i	-17.9%	-8.1%
COc1ccc(C2=NN(C(=O)CSc3nc4ccccc4s3)C(c3ccc(F)cc3)C2)cc1 (stereo not given)	2.6%	?	6.3%	11.6µM*	-36.5%	0.4%
O=C(Nc1ccccc1)N1CCN(c2cccc(C(F)(F)F)c2)CC1	-7.8%	i	-6.9%	?	-6.1%	-9.0%
Clc1cccc(-n2ncc3c(Nc4ccc5c(c4)OCCO5)ncnc32)c1	/	i	/	i	-6.5%	/
Cc1ccc(C)c(S(=O)(=O)N2CCCOC2CNC(=O)C(=O)NCCC2=CCCCC2)c1 (stereo not given)	1.9%	i	4.1%	5.17µM*	2.2%	-1.6%
COc1ccc(N=Cc2sc3ccccc3c2Cl)cc1	-12.6%	i	?	i	-33.6%	0.1%
N#Cc1c(Nc2ccccc2Cl)s[nH]c1=O	?	i	?	?	?	-2.0%
CS(=O)(=O)N1CCN(C(=O)c2csc3ccccc23)CC1	0.6%	i	-10.0%	i	4.4%	-3.9%
CC1CCCC/C1=N/Nc1ccc([N+](=O)[O-])cc1[N+](=O)[O-] (stereo not given)	16.6%	i	-0.8%	i	10.1%	-6.5%
O=C(COc1ccccc1Br)NC(=O)NC1CCCC1	-14.5%	i	14.6µM*	i	5.5%	-7.4%
N#C/C(=C\C=C\c1ccccc1[N+](=O)[O-])C(=O)NC1CCCCC1	9.2µM*	i	?	?	-14.1%	-1.4%
COc1ccc(N2CCc3c(C)nc4c(OC)cc(OC)cc4c32)c(OC)c1	25.9µM*	?	?	?	0.4%	-1.4%
CCCCNC(=S)Nc1ccc([N+](=O)[O-])cc1	18.4µM*	?	-3.6%	?	-41.5%	-0.5%
Cc1cccc2c1N(C(=O)c1ccco1)C(C)(C)c1ssc(=S)c1-2	-1.8%	i	0.9%	?	14.7%	-7.1%
CCOc1ccc(OCC)c(NC(=O)CCc2c(C)nc3c(c2C)c(=O)n(C)c(=O)n3C)c1	/	i	/	i	2.1%	/
C/C(=N/NC(=O)c1ccncc1)c1cc2ccc(O)cc2oc1=O	?	i	61.5%	i	-15.0%	?
SMILES	MCF10A rereplic	KB-3-1 cytotox	SW480 rerep	KB-V1 cytotox	RGS4 inh	PTAP TSG101 blk
COc1cc(NCCC(=O)c2cccs2)c(OC)cc1Cl	20.6µM*	i	?	i	-38.3%	3.1%
CCN(CC)S(=O)(=O)c1cc(NC(=O)CNc2cccc(S(=O)(=O)N3CCCC3)c2)ccc1C	26.1%	2.91µM*	-1.6%	20.6µM*	28.0%	0.6%
COc1ccc(/C=N/NC(=O)C(=O)N2CCCCCC2)cc1	20.4%	i	-16.5%	i	-15.5%	-3.4%
CCN(CC)CC#CCOC(=O)[C@@](O)(c1ccccc1)C1CCCCC1	17.6%	/	-0.3%	/	/	/
CCc1nnc(SCC(=O)Nc2ccc(Cl)cc2F)c2cc3occc3n12	/	?	/	i	-16.3%	/
CCOC(=O)c1c(S(=O)(=O)N2CCC(C(=O)N3CCN(c4ccc(F)cc4)CC3)CC2)c(C)n(C)c1C	/	i	/	i	27.5%	/
Cc1ccc(-c2cc(-c3coc4ccc(Cl)cc4c3=O)c3c(n2)-c2ccccc2OC3)cc1	/	i	/	i	24.1%	/
CCOC(=O)c1c[nH]n(-c2ccc(C)cc2)c1=O	1.0%	i	4.4%	?	-19.8%	-4.0%
COc1cccc(OC)c1C(=O)OCC(=O)NCC1CCCCC1	/	i	/	i	/	/
CCOC(=O)c1c(NC(=O)/C=C/C(=O)O)sc(C)c1-c1ccc(Cl)cc1	2.91µM*	?	4.4%	i	-19.2%	-12.0%
Cc1nc2ccc(C(=O)OC(C)C(=O)c3c(C)[nH]c4ccccc34)cc2nc1C (stereo not given)	/	i	/	i	/	/
O=C(COc1ccc([N+](=O)[O-])cc1)N/N=C/c1cc([N+](=O)[O-])ccc1N1CCOCC1	8.6%	i	-8.2%	16.4µM*	-3.9%	0.5%
Cc1c(C(=O)N/N=C/c2ccccc2)[nH]c2ccc(Cl)cc12	14.6µM*	?	20.6µM*	i	-7.7%	0.1%
O=C(NNC1=Nc2ccccc2SC1)c1ccc(F)cc1	1.6%	?	-6.0%	i	7.7%	-1.3%
O=C(COc1ccc(S(=O)(=O)NC2CCCCC2)cc1)Nc1ccc(C(F)(F)F)cc1	/	i	/	i	13.6%	/
COc1ccc(OC)c(NC(=O)c2c(NCc3ccc(OC)c(OC)c3)sc3c2CCC(C)C3)c1 (stereo not given)	/	i	/	i	-11.6%	/
Cn1c(SCC(=O)N2CCN(c3cccc(Cl)c3)CC2)nnc1-c1ccncc1	5.4%	13µM*	1.5%	16.4µM*	-10.2%	-6.8%
O=c1cc(-c2ccc(F)cc2)oc2ccccc12	10.7%	?	-1.6%	13µM*	-4.7%	-4.8%
